# Substitutions are numbered along the chain they refer to.
# Key:
# Test in all cases: PBM; 200 nM protein, PBS
# Settings in all cases: dsDNA, one strand shown
# [1] = biological target: CRX (Homo sapiens, UniProt O43186 26-111)
# [2] = biological target: CRX (Homo sapiens, UniProt O43186 26-111, E42D)
# [3] = biological target: PITX2 (Homo sapiens, UniProt Q99697 72-157)
# [4] = biological target: CRX (Homo sapiens, UniProt O43186 26-111, R41L)
# [5] = biological target: MSX2 (Homo sapiens, UniProt P35548 130-214, R199I)
# [6] = biological target: MSX2 (Homo sapiens, UniProt P35548 130-214)
# [7] = biological target: MSX2 (Homo sapiens, UniProt P35548 130-214, F161Y)
# [8] = biological target: ALX1 (Homo sapiens, UniProt Q15699 118-204, L144V)
# [9] = biological target: ALX1 (Homo sapiens, UniProt Q15699 118-204, L144R)
# [10] = biological target: ALX1 (Homo sapiens, UniProt Q15699 118-204)
# [11] = biological target: ALX3 (Homo sapiens, UniProt O95076 139-225, N203Q)
# [12] = biological target: ALX3 (Homo sapiens, UniProt O95076 139-225)
# [13] = biological target: ALX3 (Homo sapiens, UniProt O95076 139-225, L168Q)
# [14] = biological target: ALX3 (Homo sapiens, UniProt O95076 139-225, L168V)
# [15] = biological target: ALX3 (Homo sapiens, UniProt O95076 139-225, N203S)
# [16] = biological target: T1, NKX2-6 (Homo sapiens, UniProt A6NCS4 118-204)
# T1 sequence: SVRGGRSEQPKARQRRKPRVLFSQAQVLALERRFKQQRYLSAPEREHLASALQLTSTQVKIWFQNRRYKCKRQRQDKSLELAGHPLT
# [17] = biological target: VAX1 (Homo sapiens, UniProt Q5SQQ9 86-172)
# [18] = biological target: T2, NKX2-6 (Homo sapiens, UniProt A6NCS4 118-204, F151L)
# T2 sequence: T1 sequence with F34L
# [19] = biological target: VAX1 (Homo sapiens, UniProt Q5SQQ9 86-172, T142I)
# [20] = biological target: VAX1 (Homo sapiens, UniProt Q5SQQ9 86-172, K157R)
# Chain of VAX1 (Homo sapiens, UniProt Q5SQQ9 86-172, K157R) (Q5SQQ9 86-172 K157R): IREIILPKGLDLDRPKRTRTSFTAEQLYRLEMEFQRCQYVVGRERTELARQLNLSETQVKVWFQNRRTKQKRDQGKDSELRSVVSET
# Chain of CRX (Homo sapiens, UniProt O43186 26-111) (O43186 26-111): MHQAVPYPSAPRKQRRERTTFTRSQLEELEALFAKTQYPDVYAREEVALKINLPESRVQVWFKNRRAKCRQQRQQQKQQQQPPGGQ
# Chain of CRX (Homo sapiens, UniProt O43186 26-111, R41L) (O43186 26-111 R41L): as the sequence (O43186 26-111) above, with R16L counted along it
# Chain of CRX (Homo sapiens, UniProt O43186 26-111, E42D) (O43186 26-111 E42D): as the sequence (O43186 26-111) above, with E17D counted along it
# Chain of MSX2 (Homo sapiens, UniProt P35548 130-214, F161Y) (P35548 130-214 F161Y): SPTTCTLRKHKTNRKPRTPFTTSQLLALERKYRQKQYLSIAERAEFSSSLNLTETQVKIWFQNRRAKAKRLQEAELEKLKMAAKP
# Chain of MSX2 (Homo sapiens, UniProt P35548 130-214) (P35548 130-214): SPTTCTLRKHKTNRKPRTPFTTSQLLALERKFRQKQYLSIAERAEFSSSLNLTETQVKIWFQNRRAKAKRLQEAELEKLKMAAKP
# Chain of ALX1 (Homo sapiens, UniProt Q15699 118-204, L144R) (Q15699 118-204 L144R): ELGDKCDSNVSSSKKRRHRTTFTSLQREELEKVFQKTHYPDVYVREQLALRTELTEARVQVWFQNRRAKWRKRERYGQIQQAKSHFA
# Chain of ALX1 (Homo sapiens, UniProt Q15699 118-204, L144V) (Q15699 118-204 L144V): as the sequence (Q15699 118-204 L144R) above, with R27V counted along it
# Chain of ALX3 (Homo sapiens, UniProt O95076 139-225, L168Q) (O95076 139-225 L168Q): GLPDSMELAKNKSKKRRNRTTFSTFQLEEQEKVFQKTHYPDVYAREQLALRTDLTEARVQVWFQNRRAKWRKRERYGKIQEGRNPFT
# Chain of ALX3 (Homo sapiens, UniProt O95076 139-225, N203S) (O95076 139-225 N203S): as the sequence (O95076 139-225 L168Q) above, with Q30L, N65S counted along it
# Chain of ALX3 (Homo sapiens, UniProt O95076 139-225, L168V) (O95076 139-225 L168V): as the sequence (O95076 139-225 L168Q) above, with Q30V counted along it
# Chain of ALX3 (Homo sapiens, UniProt O95076 139-225) (O95076 139-225): as the sequence (O95076 139-225 L168Q) above, with Q30L counted along it
# Chain of VAX1 (Homo sapiens, UniProt Q5SQQ9 86-172, T142I) (Q5SQQ9 86-172 T142I): as the sequence (Q5SQQ9 86-172 K157R) above, with T57I, R72K counted along it
# Chain of VAX1 (Homo sapiens, UniProt Q5SQQ9 86-172) (Q5SQQ9 86-172): as the sequence (Q5SQQ9 86-172 K157R) above, with R72K counted along it
# Chain of MSX2 (Homo sapiens, UniProt P35548 130-214, R199I) (P35548 130-214 R199I): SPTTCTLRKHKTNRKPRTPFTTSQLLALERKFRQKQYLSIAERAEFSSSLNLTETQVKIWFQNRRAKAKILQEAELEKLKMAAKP
# Chain of ALX1 (Homo sapiens, UniProt Q15699 118-204) (Q15699 118-204): as the sequence (Q15699 118-204 L144R) above, with R27L counted along it
# Chain of ALX3 (Homo sapiens, UniProt O95076 139-225, N203Q) (O95076 139-225 N203Q): as the sequence (O95076 139-225 L168Q) above, with Q30L, N65Q counted along it
sequence,measurement,setting,value
AGTAATCC,binding signal,[1],"13.2 upbm affinity estimate (log intensity, higher = more binding, comparable within an allelic series)"
same,binding signal,[2],"13.1 upbm affinity estimate (log intensity, higher = more binding, comparable within an allelic series)"
same,binding signal,[3],"13.1 upbm affinity estimate (log intensity, higher = more binding, comparable within an allelic series)"
same,binding signal,[4],"13 upbm affinity estimate (log intensity, higher = more binding, comparable within an allelic series)"
ACTAATCC,binding signal,[1],"13.6 upbm affinity estimate (log intensity, higher = more binding, comparable within an allelic series)"
same,binding signal,[2],"13.7 upbm affinity estimate (log intensity, higher = more binding, comparable within an allelic series)"
same,binding signal,[3],"13.4 upbm affinity estimate (log intensity, higher = more binding, comparable within an allelic series)"
same,binding signal,[4],"13.4 upbm affinity estimate (log intensity, higher = more binding, comparable within an allelic series)"
GGGGCTTA,binding signal,[1],"12.8 upbm affinity estimate (log intensity, higher = more binding, comparable within an allelic series)"
same,binding signal,[2],"12.7 upbm affinity estimate (log intensity, higher = more binding, comparable within an allelic series)"
same,binding signal,[3],"12.4 upbm affinity estimate (log intensity, higher = more binding, comparable within an allelic series)"
GGATTAAA,binding signal,[1],"13.5 upbm affinity estimate (log intensity, higher = more binding, comparable within an allelic series)"
same,binding signal,[2],"13.6 upbm affinity estimate (log intensity, higher = more binding, comparable within an allelic series)"
same,binding signal,[3],"13.3 upbm affinity estimate (log intensity, higher = more binding, comparable within an allelic series)"
same,binding signal,[4],"13.4 upbm affinity estimate (log intensity, higher = more binding, comparable within an allelic series)"
TAATCTCA,binding signal,[1],"12.7 upbm affinity estimate (log intensity, higher = more binding, comparable within an allelic series)"
same,binding signal,[2],"12.7 upbm affinity estimate (log intensity, higher = more binding, comparable within an allelic series)"
same,binding signal,[3],"12.4 upbm affinity estimate (log intensity, higher = more binding, comparable within an allelic series)"
same,binding signal,[4],"12.4 upbm affinity estimate (log intensity, higher = more binding, comparable within an allelic series)"
CGGGGTGC,binding signal,[1],"8.16 upbm affinity estimate (log intensity, higher = more binding, comparable within an allelic series)"
same,binding signal,[2],"8.25 upbm affinity estimate (log intensity, higher = more binding, comparable within an allelic series)"
same,binding signal,[5],"9.55 upbm affinity estimate (log intensity, higher = more binding, comparable within an allelic series)"
same,binding signal,[6],"9.66 upbm affinity estimate (log intensity, higher = more binding, comparable within an allelic series)"
same,binding signal,[7],"9.67 upbm affinity estimate (log intensity, higher = more binding, comparable within an allelic series)"
same,binding signal,[4],"8.31 upbm affinity estimate (log intensity, higher = more binding, comparable within an allelic series)"
ACCTCCCA,binding signal,[1],"8.37 upbm affinity estimate (log intensity, higher = more binding, comparable within an allelic series)"
same,binding signal,[2],"8.4 upbm affinity estimate (log intensity, higher = more binding, comparable within an allelic series)"
same,binding signal,[3],"8.05 upbm affinity estimate (log intensity, higher = more binding, comparable within an allelic series)"
same,binding signal,[4],"8.28 upbm affinity estimate (log intensity, higher = more binding, comparable within an allelic series)"
AATAATCC,binding signal,[1],"13.4 upbm affinity estimate (log intensity, higher = more binding, comparable within an allelic series)"
same,binding signal,[2],"13.4 upbm affinity estimate (log intensity, higher = more binding, comparable within an allelic series)"
same,binding signal,[3],"13 upbm affinity estimate (log intensity, higher = more binding, comparable within an allelic series)"
same,binding signal,[6],"11.5 upbm affinity estimate (log intensity, higher = more binding, comparable within an allelic series)"
same,binding signal,[7],"11.3 upbm affinity estimate (log intensity, higher = more binding, comparable within an allelic series)"
same,binding signal,[4],"13.4 upbm affinity estimate (log intensity, higher = more binding, comparable within an allelic series)"
CGGACACG,binding signal,[1],"8.06 upbm affinity estimate (log intensity, higher = more binding, comparable within an allelic series)"
same,binding signal,[2],"8.04 upbm affinity estimate (log intensity, higher = more binding, comparable within an allelic series)"
same,binding signal,[8],"6.53 upbm affinity estimate (log intensity, higher = more binding, comparable within an allelic series)"
same,binding signal,[9],"6.6 upbm affinity estimate (log intensity, higher = more binding, comparable within an allelic series)"
same,binding signal,[4],"8.13 upbm affinity estimate (log intensity, higher = more binding, comparable within an allelic series)"
same,binding signal,[10],"6.41 upbm affinity estimate (log intensity, higher = more binding, comparable within an allelic series)"
CTAATCCC,binding signal,[1],"13.5 upbm affinity estimate (log intensity, higher = more binding, comparable within an allelic series)"
same,binding signal,[2],"13.6 upbm affinity estimate (log intensity, higher = more binding, comparable within an allelic series)"
same,binding signal,[3],"13.4 upbm affinity estimate (log intensity, higher = more binding, comparable within an allelic series)"
same,binding signal,[4],"13.4 upbm affinity estimate (log intensity, higher = more binding, comparable within an allelic series)"
CAGGATTA,binding signal,[1],"13.1 upbm affinity estimate (log intensity, higher = more binding, comparable within an allelic series)"
same,binding signal,[2],"13.2 upbm affinity estimate (log intensity, higher = more binding, comparable within an allelic series)"
same,binding signal,[3],"12.9 upbm affinity estimate (log intensity, higher = more binding, comparable within an allelic series)"
same,binding signal,[4],"13 upbm affinity estimate (log intensity, higher = more binding, comparable within an allelic series)"
GGGGATTA,binding signal,[1],"13.7 upbm affinity estimate (log intensity, higher = more binding, comparable within an allelic series)"
same,binding signal,[2],"13.8 upbm affinity estimate (log intensity, higher = more binding, comparable within an allelic series)"
same,binding signal,[3],"13.5 upbm affinity estimate (log intensity, higher = more binding, comparable within an allelic series)"
same,binding signal,[4],"13.8 upbm affinity estimate (log intensity, higher = more binding, comparable within an allelic series)"
CGACTCGC,binding signal,[1],"8.13 upbm affinity estimate (log intensity, higher = more binding, comparable within an allelic series)"
same,binding signal,[2],"8.24 upbm affinity estimate (log intensity, higher = more binding, comparable within an allelic series)"
same,binding signal,[11],"7.77 upbm affinity estimate (log intensity, higher = more binding, comparable within an allelic series)"
same,binding signal,[12],"7.61 upbm affinity estimate (log intensity, higher = more binding, comparable within an allelic series)"
same,binding signal,[13],"7.85 upbm affinity estimate (log intensity, higher = more binding, comparable within an allelic series)"
same,binding signal,[14],"7.71 upbm affinity estimate (log intensity, higher = more binding, comparable within an allelic series)"
same,binding signal,[4],"8.21 upbm affinity estimate (log intensity, higher = more binding, comparable within an allelic series)"
same,binding signal,[15],"7.81 upbm affinity estimate (log intensity, higher = more binding, comparable within an allelic series)"
CCCAGTCC,binding signal,[1],"8.2 upbm affinity estimate (log intensity, higher = more binding, comparable within an allelic series)"
same,binding signal,[2],"8.28 upbm affinity estimate (log intensity, higher = more binding, comparable within an allelic series)"
same,binding signal,[16],"9.59 upbm affinity estimate (log intensity, higher = more binding, comparable within an allelic series)"
same,binding signal,[17],"7.25 upbm affinity estimate (log intensity, higher = more binding, comparable within an allelic series)"
same,binding signal,[18],"9.36 upbm affinity estimate (log intensity, higher = more binding, comparable within an allelic series)"
same,binding signal,[19],"7.27 upbm affinity estimate (log intensity, higher = more binding, comparable within an allelic series)"
same,binding signal,[4],"8.25 upbm affinity estimate (log intensity, higher = more binding, comparable within an allelic series)"
same,binding signal,[20],"7.03 upbm affinity estimate (log intensity, higher = more binding, comparable within an allelic series)"

# From article PMC11006913
